Results as given in PubChem BioAssay (NCI).
About 79,000 compounds went through this panel and 15% of them were active in at least one assay; those are over-represented in the sample as a whole. Activity calls are given as the source filed them. No stated cut-off is given here; in the data, active means growth inhibition above about 70%; inactive means the rest.

Legend:
[1] = NCI Yeast Anticancer Drug Screen. Data for the rad52 strain (AID 147);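 further: 0% = growth of vehicle-treated control cultures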; conditions: S. cerevisiae rad52 mutant growth inhibition, stronger effect = higher value
Outline: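 Compounds are applied to a genetically defined yeast strain lacking normal DNA damage repair, and inhibition of growth is expressed relative to cultures given vehicle only.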

[2] = NCI Yeast Anticancer Drug Screen. Data for the wt1 strain (AID 149);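 further: 0% = growth of vehicle-treated wt1 cultures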; conditions: S. cerevisiae wt1 strain (SPY 50644) growth inhibition, stronger effect = higher value
Outline: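 Compounds are added to wt1 yeast cultures. Growth is then measured. Inhibition is expressed relative to vehicle-treated controls.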

[3] = NCI Yeast Anticancer Drug Screen. Data for the rad50EPP+ strain (AID 151);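 further: 0% = growth of vehicle-treated control cultures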; conditions: S. cerevisiae rad50 mutant strain, stronger effect = higher value
Outline: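 Compounds were applied to the rad50EPP+ yeast strain, which bears a defined DNA repair alteration, and growth inhibition was determined relative to vehicle-treated cultures.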

[4] = NCI Yeast Anticancer Drug Screen. Data for the rad50 strain (AID 155);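 further: 0% = growth of vehicle-only cultures of the same strain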; conditions: S. cerevisiae rad50 strain growth inhibition, stronger effect = higher value
Outline: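 Inhibition values express reduced yeast growth in compound-treated cultures relative to vehicle-treated controls.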

[5] = NCI Yeast Anticancer Drug Screen. Data for the mec2-1 strain (AID 157); conditions: S. cerevisiae mec2-1 strain, stronger effect = higher value
Outline: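 Strain: mec2-1 (DNA repair/cell cycle alteration). Compound exposure, then growth measured; inhibition expressed relative to vehicle.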

[6] = NCI Yeast Anticancer Drug Screen. Data for the rad14 strain (AID 159);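 further: 0% = growth of vehicle-treated control cultures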; conditions: S. cerevisiae rad14 strain growth inhibition, stronger effect = higher value
Outline: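 A mutant yeast strain defective in DNA damage repair is treated with compound; inhibition of its growth is scored against untreated, vehicle-exposed cultures.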

[7] = NCI Yeast Anticancer Drug Screen. Data for the sgs1 mgt1 strain (AID 161);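 further: 0% = growth of cultures given vehicle only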; conditions: S. cerevisiae sgs1 mgt1 strain, stronger effect = higher value
Outline: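 Mutant yeast exposed to compound; growth scored against vehicle-only wells.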

[8] = NCI Yeast Anticancer Drug Screen. Data for the CLN2oe strain (AID 163);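 further: 0% = growth of vehicle-only control cultures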; conditions: S. cerevisiae CLN2oe strain, stronger effect = higher value
Outline: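 Growth of a genetically modified yeast strain is measured after compound exposure and compared with cultures given vehicle alone.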

[9] = NCI Yeast Anticancer Drug Screen. Data for the cln2 rad14 strain (AID 165);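 further: 0% = growth equal to vehicle treated cultures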; conditions: S. cerevisiae cln2 rad14 strain, stronger effect = higher value
Outline: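 Compounds are applied to the cln2 rad14 yeast strain, and growth is then compared with that of vehicle-treated cultures to give inhibition.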

[10] = NCI Yeast Anticancer Drug Screen. Data for the bub3 strain (AID 167); conditions: S. cerevisiae bub3 mutant strain, stronger effect = higher value
Outline: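 Steps: expose the mutant yeast strain to compound; grow alongside vehicle-treated cultures; measure growth; express inhibition against the vehicle cultures.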

[11] = NCI Yeast Anticancer Drug Screen. Data for the wt2 strain (AID 169);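 further: 0% = growth of vehicle-treated yeast cultures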; conditions: S. cerevisiae wt2 strain growth inhibition, stronger effect = higher value
Outline: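 This strain belongs to a panel of yeast strains with defined genetic alterations in DNA damage repair or cell cycle control. Compounds are applied, and growth inhibition is measured against vehicle-treated cultures.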

[12] = NCI Yeast Anticancer Drug Screen. Data for the mlh1 strain (AID 171);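 further: 0% = growth of vehicle-treated control cultures of the same strain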; conditions: S. cerevisiae mlh1 strain growth inhibition, stronger effect = higher value
Outline: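 Growth of the mutant yeast strain after compound exposure, expressed as inhibition relative to vehicle-only controls.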

[13] = NCI Yeast Anticancer Drug Screen. Data for the sgs1 strain (AID 173);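 further: 0% = growth of vehicle-only control cultures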; conditions: S. cerevisiae sgs1 mutant, stronger effect = higher value
Outline: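 Growth of a yeast strain bearing a defined genetic alteration is measured after compound treatment. Inhibition is expressed relative to vehicle-only controls.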

[14] = NCI Yeast Anticancer Drug Screen. Data for the mlh1 rad18 strain (AID 175); conditions: S. cerevisiae mlh1 rad18 strain growth inhibition, stronger effect = higher value
Outline: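 Read-out is yeast growth inhibition, calculated against vehicle-only controls. The compound was applied to a strain engineered with DNA damage repair alterations.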

[15] = NCI Yeast Anticancer Drug Screen. Data for the rad18 strain (AID 177); conditions: S. cerevisiae rad18 mutant growth inhibition, stronger effect = higher value
Outline: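 Growth of the mutant yeast strain after compound exposure, normalised to vehicle-only cultures.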

[16] = at 5.0 µM (retest, dose inferred, filed as 0.5)
[17] = at 50.0 µM (retest, dose inferred, filed as 5.0)

Measured: growth inhibition

CC(=O)C1=C(C)O/C(=C/c2cccc(Cl)c2)C1=O
inactive: [1]; at 1.2 µM 14% | [1]; at 3.7 µM 36% | [1]; at 11.0 µM 27% | [1]; at 33.0 µM 36% | [2]; at 1.2 µM -7% | [2]; at 3.7 µM 2% | [2]; at 11.0 µM 2% | [2]; at 33.0 µM -2% | [2]; at 100.0 µM 25% | [3]; at 1.2 µM 16% | [3]; at 3.7 µM 25% | [3]; at 11.0 µM 22% | [3]; at 33.0 µM 32% | [4]; at 1.2 µM -4% | [4]; at 3.7 µM 19% | [4]; [16] -1% | [4]; at 11.0 µM 21% | [4]; at 33.0 µM 18% | [4]; [17] 59% | [4]; at 50.0 µM 52.7% | [5]; at 1.2 µM -9% | [5]; at 3.7 µM 2% | [5]; [16] 2% | [5]; at 11.0 µM 0% | [5]; at 33.0 µM 7% | [5]; [17] 68% | [6]; at 1.2 µM 7% | [6]; at 3.7 µM 0% | [6]; at 11.0 µM 6% | [6]; at 33.0 µM 10% | [6]; at 100.0 µM 28% | [7]; [16] 10% | [7]; [17] 60% | [7]; at 50.0 µM 10.7% | [8]; at 1.2 µM 5% | [8]; at 3.7 µM 5% | [8]; at 11.0 µM 15% | [8]; at 33.0 µM 29% | [9]; [16] 6% | [9]; [17] 12% | [9]; at 50.0 µM -1.45% | [10]; at 1.2 µM 0% | [10]; at 3.7 µM 12% | [10]; [16] 5% | [10]; at 11.0 µM 18% | [10]; at 33.0 µM 26% | [10]; [17] 47% | [10]; at 50.0 µM -8% | [11]; at 1.2 µM -12% | [11]; at 3.7 µM 6% | [11]; at 11.0 µM 16% | [12]; at 1.2 µM -3% | [12]; at 3.7 µM -4% | [12]; at 11.0 µM 4% | [12]; at 33.0 µM 9% | [13]; at 1.2 µM 2% | [13]; at 3.7 µM 36% | [13]; at 11.0 µM 29% | [13]; at 33.0 µM 39% | [14]; [16] 9% | [15]; at 1.2 µM -7% | [15]; at 3.7 µM 16% | [15]; at 11.0 µM 13% | [15]; at 33.0 µM 28%
active: [1]; at 100.0 µM 99% | [3]; at 100.0 µM 88% | [4]; at 100.0 µM 96% | [5]; at 50.0 µM 71% | [5]; at 100.0 µM 96% | [8]; at 100.0 µM 98% | [10]; at 100.0 µM 91% | [11]; at 33.0 µM 71% | [11]; at 100.0 µM 91% | [12]; at 100.0 µM 75% | [13]; at 100.0 µM 95% | [14]; [17] 88% | [14]; at 50.0 µM 91.3% | [15]; at 100.0 µM 99%
